# FAS-TE inh: FAS thioesterase domain inhibitors, primary screen, biochemical, fluorescence intensity, uHTS. recombinant FAS-TE, OMFH fluorogenic substrate, fluorescence endpoint. inhibition, % at 15 µM. 0.67% of 360,000 active. Fatty acid synthase (Homo sapiens), P49327;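 active = compounds whose normalised, plate-corrected inhibition of enzyme fluorescence in the single-dose primary screen is 50% or more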;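 note: 0% = DMSO with enzyme and 100% = substrate without enzyme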
# MPTP block: mitochondrial permeability transition pore inhibitors, primary screen, biochemical, isolated mouse mitochondria, absorbance; Ca2+ swelling absorbance, 30 min; inhibition, % at 10 µM; 1.4% of 360,000 active; AID 602449, 2012;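 active = inhibition of 50% or more, scaled per plate between neutral and stimulator controls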;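 note: 0% = DMSO wells given calcium and 100% = 1 mM EGTA wells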
# aDG glyco act: activators of alpha-DG glycosylation, primary screen, uHTS, Pro5-aDG cells, AlphaScreen; alpha-DG glycosylation AlphaScreen (IIH6); 0% Pro5, 100% B10-LARGE cell signal; activation, % at 10 µM; 0.22% of 360,000 active; AID 624168, 2012;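 active = activation of at least 8% versus controls, or a plate z-score of at least 8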;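 note: Pro5 are CHO cells carrying HIG-tagged alpha-DG that lacks glycosylation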
# Yeast superoxide: reduction of superoxide in aged yeast, primary screen, HTS; S. cerevisiae aged cells, superoxide DHE fluorescence; stronger effect = lower value; superoxide response (% of plate mean), % at 10 µM; 0.18% of 330,000 active; AID 2690, 2010;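 active = superoxide response under a set limit, about three screen SD below normal, cut at about 65% in these data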;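 note: yeast aged for seven days with compound at 30 °C before DHE staining; 100% = average MFI of all compound-treated wells on the plate with controls excluded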
# Mot1-301 SUMO: yeast Mot1-301 growth rescue at high temperature, primary screen, SUMOylation pathway inhibitor project, S. cerevisiae, ATP luminescence, 38.5C; S. cerevisiae Mot1-301 growth rescue; percent above DMSO median, 100 means doubled; growth rescue, % at 18.8 µM; 1% of 320,000 active;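 active = every valid replicate shows activation above 250% relative to neutral control wells; inactive = the rest, any valid replicate at or below 250%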;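 note: OY570 slx delta 5 strain wells were the positive control but not used for scaling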
# H9c2 protect: cardioprotection against H2O2-induced cell death, primary screen, uHTS, H9c2 cells, ATPLite luminescence. H9c2 cardiomyocytes, H2O2 injury protection, 2 h. protection from H2O2 cell death, % at 20 µM. 0.63% of 360,000 active. AID 588492, 2011;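 active = compounds giving at least 50% protection of heart cells from peroxide-induced death in the single-dose screen, raw or plate-pattern-corrected value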;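 note: 0% = DMSO wells with peroxide and 100% = DMSO wells without peroxide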
# Rh123 counter: fluorescence retest of MPTP screen hits in isolated mitochondria, single concentration; inhibition, % at 10 µM; 78% of 5,000 active; membrane potential, Rhodamine 123 fluorescence; shares compounds with MPTP block; AID 624504, 2012; in the data active = inhibition above about 22%;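 note: 0% = DMSO vehicle and 100% = positive control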
# MPTP abs DR: mitochondrial permeability transition pore inhibitors, dose response, biochemical, absorbance, uHTS hits; 58% of 780 active; isolated mitochondria swelling; IC50, µM; AID 651561, 2012; shares compounds with MPTP block; in the data active = IC50 below about 20 µM
# MPTP cs DR: fluorescent counter-screen in isolated mitochondria, dose response, counter-screen for MPTP inhibitor project, biochemical, fluorescence, uHTS hits | shares compounds with MPTP block | isolated mitochondria counterscreen, fluorescence read-out | IC50, µM | 49% of 780 active; in the data active = IC50 below about 80 µM
# * = called active by the depositor; i = inactive; . = no result given. Rows were chosen to be rich in hits. Some 3.8% of all compounds tested hit in one or more screens of this group.
SMILES,FAS-TE inh,MPTP block,aDG glyco act,Yeast superoxide,Mot1-301 SUMO,H9c2 protect,Rh123 counter,others
COc1ccc(NC(=O)COC(=O)CNC(=O)C2CCCCC2)cc1OC,-7,0,0,88,4,3,.,
COc1ccc(C(=O)Nc2c(N)nc(SCC(=O)N3CCC(C)CC3)[nH]c2=O)cc1,-4,-2,0,100,19,0,.,
Cc1ccc(OCC(=O)NC(C)c2ccc(Cl)c(Cl)c2)c([N+](=O)[O-])n1 (stereo not given),8,-1,0,95,-1,-5,.,
COc1ccc(CC(=O)Nc2cccc(-c3csc(C)n3)c2)cc1,3,104*,0,93,481,3,4,MPTP abs DR=>100;MPTP cs DR=>80
COc1ccc(N2C(=O)c3ccccc3C2=O)cc1,3,-1,2,101,-2,-1,.,
CCc1ccc(OC)c(S(=O)(=O)Nc2ccc(Cc3ccncc3)cc2)c1,8,79*,1,113,175,-12,83*,
O=C(Nc1cccc(Br)c1)c1ccc(CSc2ccccc2)cc1,31,67*,0,91,7,-4,77*,
CCC[C@H](CN[C@@H](CNC)[C@H](C)O)NCCc1ccc(OC)cc1,-6,0,0,123,11,14,.,
COc1ccc(C(=O)C(=O)N2CCN(c3ccccc3F)CC2)cc1,.,2,0,.,.,.,.,
COc1ccc(/[N+]([O-])=C/c2ccoc2)cc1,-6,-2,0,110,-10,-7,.,
O[C@@H]1CN(Cc2cccs2)[C@@H](c2ccc(Cl)cc2)C[C@H]1n1cc(C2CC2)nn1,5,-1,0,.,.,-6,.,
CCCCCc1ccc(-c2cn(CN3C(=O)c4ccccc4C3=O)nn2)cc1,-8,71*,0,111,-7,-8,11,MPTP abs DR=<0.2*;MPTP cs DR=<2.5*
Cc1occc1-c1nnc(SCC(=O)NC(C)(C)C)n1CC(C)C,-2,0,0,99,-9,0,.,
Cc1nc(NCCN2CCOCC2)c2oc3ccccc3c2n1,-7,-2,0,100,-19,9,.,
Cn1ncc(Cl)c1C(=O)NC(=S)Nc1sc2c(c1C#N)CCCCC2,-6,90*,0,93,5,-14,19,MPTP abs DR=i;MPTP cs DR=<2.5*
CC(C)CNC(=S)N1CCC(c2nc(-c3ccc(F)cc3)no2)CC1,28,95*,0,124,44,-22,94*,
CC1CCCN(c2nc(-c3cccnc3)nc3scc(-c4ccccc4)c23)C1 (stereo not given),24,73*,0,83,-1,-4,-2,MPTP abs DR=7*;MPTP cs DR=>80
Cc1ccc(S(=O)(=O)N2CCCCC2)cc1NC(=O)Nc1ccc(Cl)cc1Cl,2,85*,1,91,0,-14,29*,
O=S(=O)(N/N=C1/CC(c2ccccc2)Oc2ccccc21)c1ccc(Br)cc1 (stereo not given),28,76*,0,98,20,-16,85*,
Cc1ccc(C(C)C)c(OCC(=O)Nc2ccccc2N2CCN(C)CC2)c1,8,83*,0,103,0,34,-7,MPTP abs DR=i;MPTP cs DR=>80
COc1ccc(NS(=O)(=O)c2ccc3oc4ccccc4c3c2)cn1,32,60*,0,105,-15,-17,64*,
COC1=CC(=O)OC(c2ccc(C(F)(F)F)cc2)C1 (stereo not given),.,-1,0,.,.,.,.,
CN1CCN(/N=C/c2ccc(N(c3ccccc3)c3ccccc3)cc2)CC1,21,81*,0,116,18,-40,-15,
O=C(NCCCN1CCCCCC1)C1CCCN(S(=O)(=O)c2cccc3nsnc23)C1 (stereo not given),4,-2,0,107,-5,-5,.,
CC(NC(=S)NC1CCCCC1)c1ccc(C(C)(C)C)cc1 (stereo not given),13,53*,2,105,27,-20,106*,
SMILES,FAS-TE inh,MPTP block,aDG glyco act,Yeast superoxide,Mot1-301 SUMO,H9c2 protect,Rh123 counter,others
C[C@H]1c2cccc(O)c2C(O)=C2C(=O)[C@]3(O)C(O)=C(C(N)=O)C(=O)[C@@H](N(C)C)C3[C@@H](O)C21 (stereo not given in full),2,86*,0,114,14,-4,4,
COc1ccc(/C=N/NC(=O)CNC(=O)c2ccncc2)cc1,-6,-1,0,94,-9,4,.,
CC(C)Cn1c(N)c(C(=O)COC(=O)CC23CC4CC(CC(C4)C2)C3)c(=O)n(C)c1=O,22,81*,4,119,-13,-24,116*,
CC(=O)Nc1ccc(CN2C(=O)C(Cc3ccccc3)ON=C2c2cccc(F)c2)cc1 (stereo not given),14,-2,0,.,.,9,.,
N/C(=N\OC(=O)c1cccs1)C1(c2ccc(Cl)cc2Cl)CC1,16,-2,0,121,43,1,.,
CS(=O)(=O)c1ccc2nc(NC(=O)C3=NN(c4ccccc4)C(=O)CC3)sc2c1,-2,1,0,100,-6,23,.,
FC(F)Sc1ccc(NC(=S)NCc2ccccc2)cc1,40,85*,1,114,25,-10,92*,
Fc1cccc(Nc2nc(-c3ccncc3)nc3ccccc23)c1,-3,85*,0,85,40,-4,85*,
COc1ccc(-c2cc(N3CCN(CCO)CC3)n3nccc3n2)cc1,-7,0,0,.,.,6,.,
O=C(N/N=C/c1ccc(Cl)c([N+](=O)[O-])c1)c1cc(-c2ccccc2)nc2ccccc12,32,68*,-1,112,41,1,75*,
Cc1ccc(NC(=O)Cc2ccc(Cl)c(Cl)c2)cc1S(=O)(=O)N(C)C,24,88*,2,112,-18,-10,88*,
Cc1ccc(CSc2nnc(-c3ccc4c(c3)OCO4)o2)cc1,16,-3,0,96,3,-21,.,
